Source: PubChem BioAssay (Tox21)
Values without a mark were called inactive. A call without a number means that no potency is given here. Calls of active or inactive are those of the source. The call rests on the fitted dose curve.

What follows are compounds tested against Acetylcholinesterase (Homo sapiens) (UniProt P22303) (assay: Acetylcholinesterase (AChE) small molecule antagonists: enzyme-based qHTS assay with human liver microsomes (AID 1347399; further: nearly all actives have a fitted effect of over 60% in size)). Conditions: Potency: qHTS inhibition; outcome: qHTS inhibition; series mostly up to 115 µM.
Chain of Acetylcholinesterase (Homo sapiens) (P22303 whole entry, looked up): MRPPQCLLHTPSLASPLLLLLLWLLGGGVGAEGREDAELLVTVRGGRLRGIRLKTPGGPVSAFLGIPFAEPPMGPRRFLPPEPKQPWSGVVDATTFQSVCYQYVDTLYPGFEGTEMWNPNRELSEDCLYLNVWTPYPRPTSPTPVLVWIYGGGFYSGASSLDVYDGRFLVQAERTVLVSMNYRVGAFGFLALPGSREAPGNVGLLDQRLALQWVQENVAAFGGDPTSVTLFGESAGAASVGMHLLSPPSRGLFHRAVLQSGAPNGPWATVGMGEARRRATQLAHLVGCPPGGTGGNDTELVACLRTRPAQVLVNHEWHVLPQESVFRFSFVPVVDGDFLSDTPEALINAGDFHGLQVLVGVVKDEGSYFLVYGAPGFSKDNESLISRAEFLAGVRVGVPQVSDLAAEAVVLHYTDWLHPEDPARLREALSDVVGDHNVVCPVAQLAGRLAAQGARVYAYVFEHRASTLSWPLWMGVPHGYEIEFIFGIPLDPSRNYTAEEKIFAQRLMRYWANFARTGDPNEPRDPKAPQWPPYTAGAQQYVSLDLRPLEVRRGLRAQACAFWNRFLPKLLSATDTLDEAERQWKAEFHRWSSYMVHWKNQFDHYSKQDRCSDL
In short: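 Recombinant human AChE (50 mU/mL in the enzyme mix) and human liver microsomes (0.25 mg/mL final) were preincubated with compound and NADPH (0.25 mg/mL final) for 30 min at 37 C. Acetylthiocholine/DTNB was then added; thiocholine was read colorimetrically after 10 min at room temperature.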

Structure (SMILES)	Potency	activity change, negative = inhibition
O=C(c1ccccc1)c1ccc(Cl)cc1	inactive	–
O=C(O)Cn1c(C(=O)Nc2nc(-c3ccccc3Cl)cs2)cc2ccccc21	inactive	–
O=C(O)Cn1cnnn1	inactive	–
CCCCOC(=O)C(C)Oc1ccc(Oc2ccc(C(F)(F)F)cn2)cc1 (centres undefined)	inactive	–
O=C(c1ccccc1)c1cccc(O)c1	inactive	–
CO[C@H]1C=CO[C@@]2(C)Oc3c(C)c(O)c4c(O)c(c5c(c4c3C2=O)=NC2(CCN(CC(C)C)CC2)N=5)NC(=O)/C(C)=C\C=C/[C@H](C)[C@H](O)[C@@H](C)[C@@H](O)[C@@H](C)[C@H](OC(C)=O)[C@@H]1C	inactive	–
Cc1ccc(C(C)C)cc1O	inactive	–
O=C1OC2(c3cc(Br)c(O)c(Br)c3Oc3c2cc(Br)c(O)c3Br)c2c(Cl)c(Cl)c(Cl)c(Cl)c21	inactive	–
CC(C)=CC(C)(C)C	inactive	–
CCC(C)OC(=O)c1ccc(O)cc1 (centres undefined)	inactive	–
Brc1cc(Oc2cc(Br)c(Br)c(Br)c2Br)c(Br)c(Br)c1Br	inactive	–
C/C(=C(\CCOP(=O)(O)O)SC(=O)c1ccccc1)N(C=O)Cc1cnc(C)nc1N	–	-1.26% [at 10.5 µM]
COC(=O)N/N=C/c1c[n+]([O-])c2ccccc2[n+]1[O-]	inactive	–
c1ccc2ccccc2c1	inactive	–
O=C1NCCN1	inactive	–
Cc1ccc(C(=O)Oc2ccc(C(O)CNC(C)(C)C)cc2OC(=O)c2ccc(C)cc2)cc1 (centres undefined)	inactive	–
COC(=O)CCS	inactive	–
CCCCOC(=O)CCCCCCCCC(=O)OCCCC	inactive	–
CO[C@H]1O[C@H](CO)[C@@H](O)[C@H](O)[C@H]1O	inactive	–
